PubChem BioAssay AID1326 (NMMLSC, 2008)
The whole screen tested about 190,000 compounds, of which about 130 (0.068%) were called active. Cut-off read from the data, not from the text of the source: active = inhibition above about 40%; inactive = the rest. The list comes from a sample in which actives are over-represented; it also holds similar structures and randomly drawn compounds.

The molecules below were run against ATP-dependent translocase ABCB1 (Homo sapiens) (UniProt P08183) (assay: blockers of ABCB1-mediated dye efflux – cell-based, multiplex, flow cytometry, ABCG2 counter-screen, primary screen (AID 1326;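 note: 0% = vehicle and 100% = reference inhibitor; higher value means more JC-1 retained so stronger ABCB1 efflux block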)). Conditions: CCRF-Adr cells, JC-1 efflux, at 6.6 µM, active compounds read high.
Chain of ATP-dependent translocase ABCB1 (Homo sapiens) (P08183 whole entry, looked up): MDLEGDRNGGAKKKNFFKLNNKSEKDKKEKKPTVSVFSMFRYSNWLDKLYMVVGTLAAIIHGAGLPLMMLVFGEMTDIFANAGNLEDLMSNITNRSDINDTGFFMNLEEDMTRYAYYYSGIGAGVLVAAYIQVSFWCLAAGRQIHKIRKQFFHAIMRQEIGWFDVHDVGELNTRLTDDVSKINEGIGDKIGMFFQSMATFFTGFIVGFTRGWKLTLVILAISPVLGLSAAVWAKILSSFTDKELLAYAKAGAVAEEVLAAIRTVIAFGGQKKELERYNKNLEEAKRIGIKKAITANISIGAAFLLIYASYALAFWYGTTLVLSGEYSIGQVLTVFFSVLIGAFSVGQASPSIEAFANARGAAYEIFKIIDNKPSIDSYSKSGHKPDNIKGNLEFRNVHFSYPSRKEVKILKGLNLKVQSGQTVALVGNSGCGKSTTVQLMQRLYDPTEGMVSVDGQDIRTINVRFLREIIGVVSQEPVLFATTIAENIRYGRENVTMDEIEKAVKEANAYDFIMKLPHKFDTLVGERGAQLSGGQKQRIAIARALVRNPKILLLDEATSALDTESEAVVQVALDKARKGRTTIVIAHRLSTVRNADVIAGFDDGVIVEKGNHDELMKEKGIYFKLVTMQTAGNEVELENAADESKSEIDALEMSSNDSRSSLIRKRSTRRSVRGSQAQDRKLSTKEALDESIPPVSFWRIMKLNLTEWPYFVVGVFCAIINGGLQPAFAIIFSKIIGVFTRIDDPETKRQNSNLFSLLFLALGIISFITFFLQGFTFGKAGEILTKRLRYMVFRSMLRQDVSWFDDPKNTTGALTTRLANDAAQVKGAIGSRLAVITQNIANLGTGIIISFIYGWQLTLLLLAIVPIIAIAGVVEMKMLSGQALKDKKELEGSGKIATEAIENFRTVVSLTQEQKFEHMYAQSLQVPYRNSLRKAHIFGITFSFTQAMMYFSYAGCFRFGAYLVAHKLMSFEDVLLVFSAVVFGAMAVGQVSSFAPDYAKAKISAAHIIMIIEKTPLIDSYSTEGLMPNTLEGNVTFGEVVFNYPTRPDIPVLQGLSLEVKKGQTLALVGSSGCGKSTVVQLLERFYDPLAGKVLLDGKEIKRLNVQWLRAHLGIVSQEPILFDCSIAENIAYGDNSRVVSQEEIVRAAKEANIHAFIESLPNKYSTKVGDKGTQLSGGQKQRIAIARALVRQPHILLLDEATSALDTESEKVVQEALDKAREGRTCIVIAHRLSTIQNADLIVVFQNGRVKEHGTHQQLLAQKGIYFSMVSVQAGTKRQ
For `Cc1ccsc1C1C(C#N)=C(N)OC2=C1C(=O)CC(C)(C)C2` (stereo not drawn), the inhibition was 0.69% (inactive).
In the case of `O=C(Oc1c(-c2ccco2)oc2ccccc2c1=O)c1cccnc1`, the inhibition is reported as 1.71% (inactive).
With `Cc1c(C(=O)NCCCc2ccccc2)cccc1[N+](=O)[O-]` the inhibition was 0.92% (inactive).
With `COc1ccc(-n2nnnc2SCC(=O)NCc2cccs2)cc1` the inhibition was 2.4% (inactive).
With `O=C(CN(C(=O)c1csnn1)c1cccc(F)c1)NCc1ccc(F)cc1` the inhibition was 1.22% (inactive).
In the case of `COc1ccccc1NC(=O)c1cc(Cl)nnc1Cl`, the inhibition is reported as 1.04% (inactive).
In the case of `CCN(CC)CCNS(=O)(=O)c1ccc(/C=C/C(=O)O)cc1`, the inhibition is reported as 0.17% (inactive).
With `COc1cc2[nH]c(=S)n(Cc3ccc(F)cc3)c(=O)c2cc1OC` the inhibition was 0.4% (inactive).
For `O=C(O)c1cccc(NC(=O)c2cc(-c3cccc(Cl)c3)nc3ccccc23)c1`, the inhibition was -0.61% (inactive).
`COc1cc(OC)c(C(=O)N2CCCC2)cc1OC` was tested, and the inhibition was 1.33% (inactive).
In the case of `CNC(=S)N1CCC(NC(=O)C(Cc2ccc(F)cc2)NC(C)=O)CC1` (stereo not drawn), the inhibition is reported as 0.7% (inactive).
In the case of `N#Cc1c(NC(=O)c2ccc(N3CCOCC3)c([N+](=O)[O-])c2)sc2c1CCCC2`, the inhibition is reported as 0.71% (inactive).
For `CC[C@H](C)[C@@H](C(=O)N1CCNCC1)n1cc([C@@H](N)Cc2ccc(O)cc2)nn1`, the inhibition was 0.31% (inactive).
In the case of `COc1cc(NC(=S)NCc2ccc(S(N)(=O)=O)cc2)cc(OC)c1`, the inhibition is reported as -0.49% (inactive).
`O=C1c2cccc3c([N+](=O)[O-])ccc(c23)C(=O)N1CC1CCCO1` (stereo not drawn) was tested, and the inhibition was 0.98% (inactive).
`C=CCc1cccc2cc(C(=O)NC3CCCC3)c(=O)oc12` was tested, and the inhibition was 1.75% (inactive).
In the case of `CC(C)NC(=O)c1ccc(Cl)cc1Cl`, the inhibition is reported as -0.21% (inactive).
With `CS(=O)(=O)c1ccc2nc(NC(=O)c3ccc(Cl)nc3)sc2c1` the inhibition was 0.4% (inactive).
`COCCCNC(NC(=O)c1ccc(OC)cc1)C(Cl)(Cl)Cl` (stereo not drawn) was tested, and the inhibition was 0.77% (inactive).
With `COc1cccc(NC(=S)NC(=O)c2c(Cl)c(C)nn2C)c1` the inhibition was -0.45% (inactive).
In the case of `CC(=O)Nc1ccc(C(=O)CSc2nc3ccc(C)cc3[nH]2)cc1`, the inhibition is reported as -0.95% (inactive).
For `CCOCCCn1c(NN)nc2ccccc2c1=O`, the inhibition was 0.54% (inactive).
`CN(C)c1ccc(Nc2c3c4c(cccc4n(C)c2=O)C(=O)c2ccccc2-3)cc1` was tested, and the inhibition was 13.5% (inactive).
In the case of `COc1ccc(Cn2c(=O)cc(C)[nH]c2=S)cc1`, the inhibition is reported as 1.2% (inactive).
In the case of `CCC(=O)/C=C1\Sc2ccccc2N1CC`, the inhibition is reported as 0.19% (inactive).
`CCCn1nc(NS(=O)(=O)c2ccccc2)c2cc3cc(C)ccc3nc21` was tested, and the inhibition was 0.68% (inactive).
For `Cc1c(CCOC(=O)c2cc([N+](=O)[O-])ccc2Cl)sc[n+]1CCCCS(=O)(=O)[O-]`, the inhibition was 1.17% (inactive).
`COc1ccc(-c2[nH]ncc2CN(Cc2nccn2C)C(C)C)cc1F` was tested, and the inhibition was 2.14% (inactive).
`O=C(CN1CCCCCC1)NCCN1C(=O)S/C(=C\c2ccccc2Cl)C1=O` was tested, and the inhibition was 0.67% (inactive).
In the case of `CSc1ccc(/C=N/NC(=O)c2cccc(Cl)c2)cc1`, the inhibition is reported as -0.32% (inactive).
`c1ccc(CN=C2Nc3ccccc3CS2)nc1` was tested, and the inhibition was 0.26% (inactive).
In the case of `COc1cccc(OC)c1C(=O)OCC(=O)/C(C#N)=C(\C)N`, the inhibition is reported as 0.08% (inactive).
With `O=C(CCS(=O)(=O)Cc1ccccc1)Nc1ccc2c(c1)OCCO2` the inhibition was 0.73% (inactive).
`CC(C)CCN1CCN(C/C=C/c2ccco2)CC1CCO` (stereo not drawn) was tested, and the inhibition was 0.24% (inactive).
With `Cc1cc(C)cc(NC(=O)N2CCCCCCC2)c1` the inhibition was 2.76% (inactive).
For `COC(=O)CCC(=O)N1CCCC(CO)(Cc2ccccc2)C1` (stereo not drawn), the inhibition was 0.1% (inactive).
For `N#Cc1c(NC(=O)C2CCCO2)sc2c1CCCCC2` (stereo not drawn), the inhibition was 1.4% (inactive).
With `Cc1ccc2c(c1)C1CN(C)CCC1N2C(=S)Nc1ccc(Cl)cc1Cl` (stereo not drawn) the inhibition was -0.2% (inactive).
With `CC1=CC(=C(C#N)c2nc3ccccc3s2)C=C(C)N1c1ccc(F)cc1F` the inhibition was -0.7% (inactive).
For `CCC(=O)c1ccc(N2CCN(C(=O)c3cc([N+](=O)[O-])ccc3F)CC2)c(F)c1`, the inhibition was 2.09% (inactive).
For `CCCCC(=O)Nc1ccc(C(=O)Nc2cc(C(F)(F)F)ccc2Cl)cc1`, the inhibition was -0.36% (inactive).
With `Cc1sc2nc(COC(=O)C(NC(=O)c3ccc(Cl)cc3Cl)C(C)C)[nH]c(=O)c2c1C` (stereo not drawn) the inhibition was -0.58% (inactive).
For `CCn1c(SCC(=O)Nc2nccs2)nnc1-c1ccco1`, the inhibition was 0.22% (inactive).
`CCOC(=O)C1=C(C)NC(=S)NC1c1cccs1` (stereo not drawn) was tested, and the inhibition was -0.3% (inactive).
`CC1=C(C)CC(C(=O)NC(C)CCc2ccccc2)C(C(=O)O)C1` (stereo not drawn) was tested, and the inhibition was 0.3% (inactive).
For `CS(=O)(=O)N1CCC(C(=O)N2CCN(c3ccccc3)CC2)CC1`, the inhibition was 0.86% (inactive).
`COc1cc(CNC2CCCC2)c(Br)cc1OCc1ccccc1` was tested, and the inhibition was 0.98% (inactive).
For `N#Cc1ccccc1NC(=O)c1cccc(COc2ccc(Cl)cc2Cl)c1`, the inhibition was -0.17% (inactive).
For `O=C(C1CCCO1)N1CCN(C(=S)NC2CC2)CC1` (stereo not drawn), the inhibition was 0.55% (inactive).
`C=CCn1c(SCCOc2ccc(OC)cc2)nnc1C(NC(=O)c1ccc(OC)cc1)C(C)C` (stereo not drawn) was tested, and the inhibition was 48.2% (active).
`O=C(C1CC1)N1N=C2CCCCC2C1(O)C(F)(F)F` (stereo not drawn) was tested, and the inhibition was 0.21% (inactive).
With `Cc1ccc2nc(-c3cccnc3)c(NC3CCCC3)n2c1` the inhibition was 1.9% (inactive).
With `C/C(CC1CC(C)(C)OC1=O)=N/Nc1nc(-c2ccccc2)cs1` (stereo not drawn) the inhibition was -0.4% (inactive).
`Cc1cccc2cc(CN(Cc3cccs3)C(c3nnnn3C3CCCC3)C(C)C)c(=O)[nH]c12` (stereo not drawn) was tested, and the inhibition was 61.7% (active).
With `Cc1nn(CCOc2ccc(Br)cc2)c(C)c1[N+](=O)[O-]` the inhibition was 1.06% (inactive).
`COc1ccc(CCNC(=O)CSc2nc3[nH]ncc3c(=O)n2-c2cccc(C(F)(F)F)c2)cc1OC` was tested, and the inhibition was 0.5% (inactive).
For `Cc1nnsc1C(=O)Nc1cccc(Cl)c1C`, the inhibition was 0.41% (inactive).
For `O=c1[nH]c2cccnc2n(CCNc2ncc(C(F)(F)F)cc2Cl)c1=O`, the inhibition was 0.11% (inactive).
For `COC(=O)c1ccc(OCC(O)CN(CCO)CC(O)Cn2ccc3ccccc32)cc1` (stereo not drawn), the inhibition was 0.69% (inactive).
In the case of `C#CCOCCOCCOCCNc1nc(N2CCN(C(=O)[C@H](CCCCN)n3cc([C@@H](N)C(C)CC)nn3)CC2)nc(N2CCN(C(=O)[C@H](Cc3ccc(O)cc3)n3cc([C@@H](N)C(C)CC)nn3)CC2)n1` (stereo partly drawn), the inhibition is reported as 0.44% (inactive).
In the case of `CN(C)c1nc(N)nc(Cn2nnc(-c3ccc(C(F)(F)F)cc3)n2)n1`, the inhibition is reported as -0.39% (inactive).
With `OC1CSc2nc3ccccc3n2C1` (stereo not drawn) the inhibition was -0.99% (inactive).
For `COCCn1c(C)cc(C(=O)CSc2nc3ccccc3c(=O)n2C(C)COC)c1C` (stereo not drawn), the inhibition was 2.97% (inactive).
With `Cc1ccccc1CSc1nnc(-c2ccccc2)c(=O)[nH]1` the inhibition was 0.19% (inactive).
For `COc1ccc(C(=O)Nc2ccc(N3CCC(C)CC3)cc2)cc1Br`, the inhibition was 1.32% (inactive).
`Cc1ccc(O)c(-c2cc(C(=O)Nc3c(C)n(C)n(-c4ccccc4)c3=O)[nH]n2)c1` was tested, and the inhibition was 0.33% (inactive).
`CN(C)c1ccc(/C=N/NC(=O)C(O)c2ccc(Br)cc2)cc1` (stereo not drawn) was tested, and the inhibition was 0.7% (inactive).
With `CC(C)(C)OC(=O)N1CCC(NC(=O)c2[nH]cnc2C(=O)N[C@@H](Cc2ccccc2)C(=O)OCc2ccccc2)CC1` the inhibition was 15.7% (inactive).
For `COC(=O)C(C(=O)Nc1cccc(Cl)c1C)C1CCCC1` (stereo not drawn), the inhibition was -0.03% (inactive).
In the case of `CCC1SC(CC)C(=O)N(CC(=O)NC2CCCCC2)C1=O` (stereo not drawn), the inhibition is reported as 0.07% (inactive).
For `O=S(=O)(c1ccc(-c2ccccc2)cc1)N1CCCC1`, the inhibition was 1.29% (inactive).
With `Cc1nc(S(=O)(=O)c2ccc(Br)cc2)nc2c1CCC2` the inhibition was 0.58% (inactive).
`Nc1ccc(Cl)c(S(=O)(=O)Nc2ccccc2Cl)c1` was tested, and the inhibition was 0.19% (inactive).
With `CC(C)/C=N/NC(=O)c1cc(Br)ccc1O` the inhibition was 0.05% (inactive).
With `COc1ccccc1N1CCN(/N=C\C(Br)=C\c2ccccc2)CC1` the inhibition was 0.81% (inactive).
`COc1cc(C(=O)NCc2nnc(SCC(=O)Nc3nc4ccc(C)cc4s3)o2)cc(OC)c1OC` was tested, and the inhibition was -2.31% (inactive).
`O=S(=O)(Cc1ccccc1)c1nc2ccccc2n1Cc1ccccn1` was tested, and the inhibition was 1.49% (inactive).
In the case of `COC(=O)c1c(C(=O)OC)c(-c2cccc(C)c2)n2c1CS(=O)C2` (stereo not drawn), the inhibition is reported as 0.19% (inactive).
`C=C(C)c1cccc(C(C)(C)NC(=O)NCCN(CC)CC)c1` was tested, and the inhibition was 0.61% (inactive).
`CC/C(=N\NC(=O)c1ccccc1Cl)c1ccc(Br)s1` was tested, and the inhibition was 1.38% (inactive).
For `COc1cc2[nH]c(=O)n(Cc3ccc(C(=O)NC4CCN(Cc5ccccc5)CC4)cc3)c(=O)c2cc1OC`, the inhibition was 0% (inactive).
For `COCC(C)n1c(C)cc(C(=O)COc2ccc(C)nc2[N+](=O)[O-])c1C` (stereo not drawn), the inhibition was 0% (inactive).
With `COc1ccccc1NC(=O)CCSc1nnc(-c2ccc(O)cc2)o1` the inhibition was 0.42% (inactive).
With `NC(=O)COC(=O)c1sc2cc(F)ccc2c1Cl` the inhibition was -0.04% (inactive).
`COc1ccc(Cl)cc1NC(=O)C(C)N1CCc2ccccc21` (stereo not drawn) was tested, and the inhibition was 0.39% (inactive).
`CCCCN1C(=S)NC[C@@H]1C(C)CC` (stereo partly drawn) was tested, and the inhibition was 0.02% (inactive).
`CSc1ccccc1NC(=O)Cc1ccc(Br)cc1` was tested, and the inhibition was 1.94% (inactive).
With `CC(C)(C)n1ncc2c(=O)n(Cc3ccc(Cl)cc3)cnc21` the inhibition was 0.59% (inactive).
`Cc1ccc(Nc2c(F)c(F)c(F)c(F)c2C(=O)O)c(C)c1` was tested, and the inhibition was -0.24% (inactive).
`COCC(C)NCc1cc(Br)ccc1OC` (stereo not drawn) was tested, and the inhibition was 0.42% (inactive).
`Cc1ccccc1Nc1scc(-c2ccc(Br)cc2)[n+]1-c1ccccc1C` was tested, and the inhibition was -2.63% (inactive).
`C/C(=N\NC(=O)C(N)=O)c1ccc2c(c1)OCCO2` was tested, and the inhibition was 1.58% (inactive).
`Cc1cc(/C=C2/SC(=O)N(CC(=O)N3CCCC3)C2=O)ccc1N1CCOCC1` was tested, and the inhibition was 1.48% (inactive).
